Several values for one entry are separate records, joined by “and”; a condition that tells them apart may be missing. Equal entries are not always repeated. Inconclusive results are not listed. A call without a number means that no potency is given here. Where a structure was tested more than once in an assay, its records may differ in their call. Activity calls are given as the source filed them. Unless noted, calls follow the shape of the dose curve; as a rule, active = well fitted curve in the direction sought with a large enough effect in the repeat runs; inconclusive = weak or mixed curves; inactive = no such curve, though single readings can be large; an effect the other way counts as inactive or inconclusive.
Tests used:
[1] = A CellTox Green Cytotoxicity Assay to monitor cytotoxicity in HepG2 cells - 0 hour (AID 1224882); also: nearly all actives have a fitted effect of over 35% in size
Procedure, shortened: (§1)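 Read-out is fluorescence of a cyanine dye excluded from live cells that stains DNA of dead HepG2 cells, with signal proportional to cytotoxicity. Plates were read at 0, 8, 16, 24, 32 and 40 h after compound addition.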

[2] = A CellTox Green Cytotoxicity Assay to monitor cytotoxicity in HepG2 cells - 32 hour (AID 1224883); also: nearly all actives have a fitted effect of over 50% in size; also: potency is read from the fitted curve at half-maximal effect
Procedure, shortened: as §1

[3] = A CellTox Green Cytotoxicity Assay to monitor cytotoxicity in HEK293 cells - 8 hour (AID 1224884); also: nearly all actives have a fitted effect of over 35% in size; also: potency is read from the fitted curve at half-maximal effect
Procedure, shortened: (§2)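 Nonlytic real-time cytotoxicity: HEK293 + CellTox Green reagent plated, 5 h preincubation, pintool compound addition (23 nL in DMSO), 37 C for 40 h, fluorescence measured at successive time points.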

[4] = qHTS RealTime-Glo MT Cell Viability Assay in HepG2 cells - 16 hour (AID 1224885); also: nearly all actives have a fitted effect of over 50% in size; also: potency is read from the fitted curve at half-maximal effect
Procedure, shortened: (§3)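 Compound treatment began 5 h after plating HepG2 cells (600/well) with NanoLuc luciferase and prosubstrate. Plates stayed at 37 C for 40 h; luminescence was captured at six time points, 0 h through 40 h.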

[5] = qHTS RealTime-Glo MT Cell Viability Assay in HEK293 cells - 24 hour (AID 1224886); also: nearly all actives have a fitted effect of over 50% in size; also: potency is read from the fitted curve at half-maximal effect
Procedure, shortened: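 Quantitative high-throughput screen of the Tox21 10K library in HEK293: cells and RealTime-Glo reagents plated together, compound added at 5 h, luminescence monitored through 40 h at 37 C.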

[6] = qHTS RealTime-Glo MT Cell Viability Assay in HEK293 cells - 8 hour (AID 1224887); also: nearly all actives have a fitted effect of over 50% in size; also: potency is read from the fitted curve at half-maximal effect
Procedure, shortened: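 Cells were seeded together with NanoLuc luciferase and a prosubstrate that viable cells reduce to a luciferase substrate. After a 5 h incubation at 37 C/5% CO2, compounds were added and luminescence was measured repeatedly during 40 h of treatment.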

[7] = A CellTox Green Cytotoxicity Assay to monitor cytotoxicity in HEK293 cells - 16 hour (AID 1224888); also: nearly all actives have a fitted effect of over 35% in size; also: potency is read from the fitted curve at half-maximal effect
Procedure, shortened: as §2

[8] = qHTS RealTime-Glo MT Cell Viability Assay in HepG2 cells - 0 hour (AID 1224889); also: nearly all actives have a fitted effect of over 50% in size
Procedure, shortened: as §3

[9] = A CellTox Green Cytotoxicity Assay to monitor cytotoxicity in HepG2 cells - 8 hour (AID 1224890); also: nearly all actives have a fitted effect of over 45% in size; also: potency is read from the fitted curve at half-maximal effect
Procedure, shortened: as §1

[10] = qHTS assay to identify small molecule antagonists of the estrogen receptor alpha (ER-alpha) signaling pathway using the BG1 cell line in the presence of 0.1 nM 17-beta-estradiol - cell viability counter screen (AID 1259241); also: nearly all actives have a fitted effect of over 40% in size; also: potency is read from the fitted curve at half-maximal effect
Procedure, shortened: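 VM7Luc4E2, 4,000 cells/well, phenol red-free medium + 10% charcoal-stripped FBS; 24 hr plating; cpd + 0.1 nM E2 final, 22 hr 37C/5% CO2; CellTiter-Fluor 30 min, fluorescence.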

[11] = qHTS assay to identify small molecule antagonists of the androgen receptor (AR) signaling pathway using the MDA cell line in the presence of 0.5 nM R1881 - cell viability counter screen (AID 1259242); also: nearly all actives have a fitted effect of over 45% in size; also: potency is read from the fitted curve at half-maximal effect
Procedure, shortened: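 Counter screen for cytotoxicity run in the same wells as the AR antagonist reporter screen: MDA-kb2 cells were treated 16 hr with test compounds and 0.5 nM R1881, then live-cell protease activity was measured by fluorescence.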

[12] = molecular target: Estrogen receptor (Homo sapiens) (UniProt P03372); test: qHTS assay to identify small molecule antagonists of the estrogen receptor alpha (ER-alpha) signaling pathway using the BG1 cell line in the presence of 0.1 nM 17-beta-estradiol (AID 1259244); also: nearly all actives have a fitted effect of over 50% in size; also: potency is read from the fitted curve at half-maximal effect
Chain of Estrogen receptor (Homo sapiens) (P03372 whole entry, looked up): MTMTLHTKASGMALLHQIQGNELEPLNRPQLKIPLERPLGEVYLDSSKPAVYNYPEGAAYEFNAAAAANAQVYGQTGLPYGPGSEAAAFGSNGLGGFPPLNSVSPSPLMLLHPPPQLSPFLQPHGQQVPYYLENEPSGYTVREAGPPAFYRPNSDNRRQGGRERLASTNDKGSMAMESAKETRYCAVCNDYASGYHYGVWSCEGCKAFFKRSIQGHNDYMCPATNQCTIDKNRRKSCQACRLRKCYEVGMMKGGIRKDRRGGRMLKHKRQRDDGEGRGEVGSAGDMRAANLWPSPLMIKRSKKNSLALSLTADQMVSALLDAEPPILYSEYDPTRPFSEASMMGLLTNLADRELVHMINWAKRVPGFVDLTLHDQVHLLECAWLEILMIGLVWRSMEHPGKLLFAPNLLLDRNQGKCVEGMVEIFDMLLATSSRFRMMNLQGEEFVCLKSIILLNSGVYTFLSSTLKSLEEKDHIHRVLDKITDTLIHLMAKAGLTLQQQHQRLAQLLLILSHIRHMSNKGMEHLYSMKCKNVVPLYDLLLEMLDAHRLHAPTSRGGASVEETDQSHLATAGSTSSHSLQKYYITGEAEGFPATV
Procedure, shortened: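 Cells: VM7Luc4E2, endogenous ER-alpha, 4x ERE-luc stable. Pre-culture 5 d, phenol red-free, charcoal-stripped FBS. Plated 24 h, compound + E2 0.1 nM final, 22 h 37C/5% CO2. Readout ONE-Glo luminescence.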

[13] = qHTS assay to identify small molecule HDAC inhibitors - cell viability counter screen (AID 1259365); also: nearly all actives have a fitted effect of over 50% in size; also: potency is read from the fitted curve at half-maximal effect
Procedure, shortened: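 Luminescence from CellTiter-Glo, developed 30min at room temperature, reports viability of wild-type HCT-116 cells treated 2hr with compounds at 37 C and 5% CO2 after overnight plating.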

[14] = qHTS assay to identify small molecule agonists of the sonic hedgehog signaling (Shh) pathway - cell viability counter screen (AID 1259366); also: nearly all actives have a fitted effect of over 50% in size; also: potency is read from the fitted curve at half-maximal effect
Procedure, shortened: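 Cytotoxicity counter screen run in the same wells as the Shh reporter assay. NIH/3T3 cells carrying a Gli1 response element–driven luciferase were treated with DMSO-dissolved compounds for 24hr, and live-cell protease activity was measured with CellTiter-Fluor.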

[15] = qHTS assay to identify small molecule antagonists of the sonic hedgehog signaling (Shh) pathway - cell viability counter screen (AID 1259367); also: nearly all actives have a fitted effect of over 55% in size; also: potency is read from the fitted curve at half-maximal effect
Procedure, shortened: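 NIH/3T3-derived Gli1-Luc reporter cells (2,000 per well) rested 4 hr at 37 C, then received DMSO compounds plus conditioned medium. After 23 hr of treatment, CellTiter-Fluor was added for 1 hr at 37C and fluorescence read.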

[16] = qHTS assay to identify small molecule agonists of the sonic hedgehog signaling (Shh) pathway (AID 1259368; calls by dose curve;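 also: NIH/3T3-derived 3T3Gli1-Luc cells carrying a stable Gli1-driven firefly luciferase reporter; series mostly up to about 92 µM; nearly all actives have a fitted effect of over 15% in size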)
Procedure, shortened: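 3T3Gli1-Luc (NIH/3T3 clone, stable Gli1-Luc); 4 hr pre-incubation, then cpd in DMSO 24 hr, 37 C/5% CO2; luciferase reagent 30 min RT; luminescence.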

[17] = qHTS assay to identify small molecule antagonists of the sonic hedgehog signaling (Shh) pathway (AID 1259369; calls by dose curve; also: nearly all actives have a fitted effect of over 45% in size; also: potency is read from the fitted curve at half-maximal effect)
Procedure, shortened: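 3T3Gli1-Luc, conditioned-medium-stimulated, 24hr cpd, 37C/5% CO2; Gli1-driven firefly Luc luminescence after 30min RT with luciferase reagent. Cells plated 4hr before cpd.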

[18] = qHTS assay to identify small molecule phospholipidosis (PLD) inducers (AID 1259344; active = well fitted curve in the direction sought with a large enough effect; an effect the other way counts as inactive or inconclusive)
Procedure, shortened: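 HepG2 cells on collagen I, attached 4 h at 37 C, were co-treated with compound and LipidTOX Red dye for 24 h at 37 C, then fixed with paraformaldehyde plus Hoechst 33342 and imaged by high-content microscopy for phospholipid accumulation.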

[19] = qHTS assay to identify small molecule HDAC inhibitors (AID 1259364); also: top concentration of the series differs between compounds; nearly all actives have a fitted effect of over 45% in size
Procedure, shortened: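 Luminescence from a cell-permeant luminogenic class I/II HDAC substrate reports endogenous deacetylase activity in intact HCT-116 cells treated with compounds for 2 h.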

[20] = molecular target: Androgen receptor (Homo sapiens) (UniProt P10275); test: qHTS assay to identify small molecule antagonists of the androgen receptor (AR) signaling pathway using the MDA cell line in the presence of 0.5 nM R1881 (AID 1259243); also: nearly all actives have a fitted effect of over 50% in size; also: potency is read from the fitted curve at half-maximal effect
Chain of Androgen receptor (Homo sapiens) (P10275 whole entry, looked up): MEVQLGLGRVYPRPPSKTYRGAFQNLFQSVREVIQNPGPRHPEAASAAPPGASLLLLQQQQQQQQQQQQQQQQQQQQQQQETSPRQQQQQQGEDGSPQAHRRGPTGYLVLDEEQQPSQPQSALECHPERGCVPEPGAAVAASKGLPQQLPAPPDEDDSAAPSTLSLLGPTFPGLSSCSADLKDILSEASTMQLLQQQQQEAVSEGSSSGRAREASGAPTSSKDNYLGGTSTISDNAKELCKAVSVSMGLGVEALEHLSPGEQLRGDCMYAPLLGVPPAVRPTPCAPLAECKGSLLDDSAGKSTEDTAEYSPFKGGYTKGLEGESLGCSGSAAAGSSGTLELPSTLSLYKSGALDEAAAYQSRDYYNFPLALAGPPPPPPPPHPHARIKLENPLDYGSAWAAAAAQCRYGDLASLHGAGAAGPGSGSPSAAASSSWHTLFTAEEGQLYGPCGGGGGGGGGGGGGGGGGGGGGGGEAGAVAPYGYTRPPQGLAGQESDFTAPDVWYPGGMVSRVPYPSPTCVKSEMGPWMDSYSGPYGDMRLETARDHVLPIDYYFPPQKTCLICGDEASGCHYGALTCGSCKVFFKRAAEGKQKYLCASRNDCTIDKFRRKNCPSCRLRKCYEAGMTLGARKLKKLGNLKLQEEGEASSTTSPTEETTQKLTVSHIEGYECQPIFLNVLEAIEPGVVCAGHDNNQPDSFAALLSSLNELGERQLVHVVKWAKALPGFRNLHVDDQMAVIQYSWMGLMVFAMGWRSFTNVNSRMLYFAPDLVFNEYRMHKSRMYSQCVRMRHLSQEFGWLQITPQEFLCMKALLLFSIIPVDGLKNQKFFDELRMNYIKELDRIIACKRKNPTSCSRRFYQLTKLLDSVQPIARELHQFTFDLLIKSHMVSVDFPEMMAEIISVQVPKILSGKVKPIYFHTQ
Procedure, shortened: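 Luciferase luminescence is the read-out: compounds are tested for suppressing 0.5 nM R1881-driven MMTV reporter activity in MDA-kb2 cells after 16 hr at 37C.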

Compound	Potency [1]	Potency [2]	Potency [3]	Potency [4]	Potency [5]	Potency [6]	Potency [7]	Potency [8]	Potency [9]	Potency [10]	Potency [11]	Potency [12]	Potency [13]	Potency [14]	Potency [15]	Potency [16]	Potency [17]	outcome [18]	Potency [19]	Potency [20]
OCCOCCO	inactive	inactive	inactive	inactive	inactive	inactive	inactive	inactive	inactive	inactive	inactive	inactive	inactive	56.1 µM (active) and inactive	14.1 µM (active) and inactive	inactive	4.46 µM (active) and inactive			
c1ccc2c(c1)Nc1ccccc1S2	inactive	inactive	inactive	inactive	11 µM (active) and 10.7 µM (active)	13.8 µM (active) and 10.7 µM (active)	inactive	inactive	inactive	inactive	inactive	inactive	inactive	inactive	inactive	inactive	inactive	inactive	inactive	
O=C1CCCO1	inactive	inactive	inactive	inactive	inactive	inactive	inactive	inactive	inactive	inactive	inactive		inactive	inactive	inactive	inactive	inactive		inactive	inactive
CCOS(=O)(=O)OCC	inactive	inactive	inactive	inactive	inactive	inactive	inactive	inactive	inactive	inactive	inactive	inactive	inactive	inactive	inactive	inactive	inactive			
N#Cc1nn(-c2c(Cl)cc(C(F)(F)F)cc2Cl)c(N)c1S(=O)C(F)(F)F (centres undefined)	inactive	inactive	inactive	inactive	19.6 µM (active)	19.6 µM (active)	inactive	inactive	inactive	inactive	inactive	6.9 µM (active) and 21.1 µM (active)	inactive	inactive	inactive	inactive	inactive and 29.8 µM (active)	inactive	inactive	9.75 µM (active) and 15 µM (active)
Cc1ccc(N=CN(C)C=Nc2ccc(C)cc2C)c(C)c1	inactive	43.6 µM (active) and inactive	inactive	inactive	39.1 µM (active) and 38.9 µM (active) and inactive	inactive	inactive	inactive	inactive	inactive	inactive	inactive	inactive	inactive	inactive	inactive	54.7 µM (active) and inactive	inactive		
CCNc1nc(Cl)nc(NC(C)(C)C#N)n1	inactive	inactive	inactive	inactive	inactive	inactive	inactive	inactive	inactive	inactive	inactive		inactive	inactive	inactive	inactive	0.685 µM (active)		inactive	
CC1(C)Cc2cccc(O)c2O1	inactive	inactive	inactive	inactive	inactive	inactive	inactive	inactive	inactive	inactive	inactive	inactive	inactive	inactive	inactive	inactive	inactive			
C[C@]12CC[C@H]3[C@@H](CCC4=CC(=O)CC[C@@H]43)[C@@H]1CC[C@@H]2O	inactive	inactive	inactive	inactive	inactive	inactive	inactive	inactive	inactive	inactive	inactive	inactive	inactive	inactive	inactive	inactive		inactive	inactive	
Clc1cccc(Cl)c1	inactive	inactive	inactive	inactive	inactive	inactive	inactive	inactive	inactive	inactive	inactive		inactive	inactive	inactive	inactive	inactive		inactive	
COP(=S)(OC)Oc1ccc(S(=O)(=O)N(C)C)cc1	inactive	inactive	inactive	inactive	inactive	inactive	inactive	inactive	inactive	inactive	inactive	inactive	inactive	inactive	inactive	inactive	inactive	inactive	inactive	inactive
CCCCCCCC[N+](C)(CCCCCCCC)CCCCCCCC	inactive	8.69 µM (active) and 19.5 µM (active) and 13.8 µM (active)	24.5 µM (active) and 13.8 µM (active)	15.5 µM (active) and 21.9 µM (active) and 13.8 µM (active)	548 nM (active) and 138 nM (active) and 2.19 µM (active)	9.75 µM (active) and 21.9 µM (active) and 15.5 µM (active)	24.5 µM (active) and 24.6 µM (active) and 15.5 µM (active)	inactive	21.8 µM (active) and 39 µM (active) and 21.9 µM (active)	24.3 µM (active) and 27.3 µM (active) and 48.6 µM (active)	17.2 µM (active) and 3.44 µM (active) and 15.4 µM (active)	1.22 µM (active) and 15.4 µM (active)	inactive and 61.1 µM (active)	48.5 µM (active) and 9.7 µM (active) and 19.3 µM (active)	61 µM (active) and 10.9 µM (active) and 24.3 µM (active)	inactive	193 nM (active) and 48.6 nM (active) and 306 nM (active)			
ClC(Cl)(Cl)c1ccccc1	inactive	inactive	inactive	inactive	inactive	inactive	inactive	inactive	inactive	inactive	inactive	inactive	inactive	inactive	inactive	inactive	inactive		inactive	
[CH3][Sn]([Cl])([Cl])[Cl]	inactive	inactive	inactive	inactive	inactive	inactive	inactive	inactive	inactive	inactive	inactive		inactive	inactive	inactive	inactive	inactive		inactive	
COC(=O)Nc1nc2ccccc2[nH]1	inactive	6.17 µM (active) and inactive	inactive	inactive	inactive	inactive	inactive	inactive	inactive	inactive	inactive		inactive	inactive	inactive	inactive	24.3 µM (active) and inactive			inactive
CC(O)CN(CC(C)O)CC(C)O (centres undefined)	inactive	inactive	inactive	inactive	inactive	inactive	inactive	inactive	inactive	inactive	inactive		inactive	inactive	inactive	inactive	inactive		inactive	
O=[N+]([O-])/N=C1\NCCN1Cc1ccc(Cl)nc1	inactive	inactive	inactive	inactive	inactive	inactive	inactive	inactive	inactive	inactive	inactive	inactive	inactive	inactive	inactive	inactive	inactive	inactive	inactive	inactive
CC(C)=CC1C(C(=O)OCN2C(=O)C3=C(CCCC3)C2=O)C1(C)C (centres undefined)	inactive	inactive	inactive	inactive	inactive	inactive	inactive	inactive	inactive	inactive	inactive		inactive	inactive	inactive	inactive	inactive	inactive	inactive	inactive
CCOP(=S)(OCC)SCn1c(=O)oc2cc(Cl)ccc21	inactive	inactive	inactive	inactive	26.3 µM (active) and 21.9 µM (active)	26.3 µM (active) and 15.5 µM (active)	inactive	inactive	inactive	inactive	inactive	inactive	inactive	inactive	inactive	inactive			inactive	
CC(C)(c1ccc(OCC2CO2)cc1)c1ccc(OCC2CO2)cc1 (centres undefined)	inactive	inactive	inactive	inactive	inactive	inactive	inactive	inactive	inactive	inactive	inactive	inactive	inactive	inactive	inactive	inactive	15.6 µM (active)		inactive	inactive
Clc1cccc(C(Cl)(Cl)Cl)n1	inactive	54.5 µM (active)	inactive	inactive	inactive	inactive	inactive	inactive	inactive	inactive	inactive	inactive	inactive	inactive	inactive	inactive	inactive		inactive	inactive
COP(=O)(NC(C)=O)SC (centres undefined)	inactive	inactive	inactive	inactive	inactive	inactive	inactive	inactive	inactive	inactive	inactive		inactive	inactive	68.7 µM (active) and inactive	inactive	27.3 µM (active) and inactive		inactive	
CC1(C)C(C(=O)OC(C#N)c2cccc(Oc3ccccc3)c2)C1(C)C (centres undefined)	inactive	inactive	inactive	inactive	inactive	inactive	inactive	inactive	inactive	inactive	inactive	54.9 µM (active) and inactive	inactive	inactive	inactive	inactive	13.8 µM (active)		inactive	
S=c1[nH]c2ccccc2[nH]1	inactive	inactive and 21.9 µM (active)	inactive	inactive	inactive	inactive	inactive	inactive	inactive	inactive	inactive		inactive	inactive	inactive	inactive	inactive		inactive	inactive
O=NN1CCOCC1	inactive	inactive	inactive	inactive	inactive and 2.45 µM (active)	inactive and 7.76 µM (active)	inactive	inactive	inactive	inactive	inactive	inactive	inactive	inactive	inactive	inactive	inactive		inactive	

— PubChem BioAssay (Tox21)
